Assay outcomes deposited in PubChem by several laboratories.
Shn3 inh set2: reduction of Shn3 3'UTR firefly luciferase signal, primary screen, Schnurri-3 inhibitor project, cell-based, Clone20 osteoblasts, set 2 | Clone20 osteoblast Shn3 3'UTR firefly luciferase, 24 h | AID 588674, 2011 | inhibition, % at 12.5 µM | 360,000 tested, 0.52% active;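 active = mean inhibition of at least 75% with every replicate also reaching 75%; inconclusive = mean inhibition at least 75% but some replicate below; inactive = mean inhibition below 75%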;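 also: 0% = median of neutral control wells and 100% = pilot-screen positive control compound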
EBV LMP1 NFkB: EBV LMP1-driven NF-kappaB luciferase reporter inhibitors, primary screen, cell-based, luminescence, single point | LMP1-induced NF-kappaB luciferase reporter cells | inhibition, % at 12.5 µM | 350,000 tested, 0.69% active | AID 504558, 2011; in the data active = inhibition above about 41%; inconclusive = no clear call, values can overlap the other calls;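 also: 0% = neutral control wells and 100% = reference inhibitor control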
Jurkat NFkB inh: inhibitors of induced NF-kB luciferase reporter, primary screen, TCR NF-kB activation inhibitor project, cell-based, luminescence, uHTS | Jurkat, PMA/ionomycin-induced NF-kB luciferase reporter | inhibition, % at 4 µM | 330,000 tested, 0.53% active; in the data active = inhibition above about 50%
Gli-Sufu block: Gli-Sufu pathway antagonists, primary screen, luciferase luminescence, Sufu-KO-LIGHT cells, uHTS; Sufu-KO-LIGHT fibroblasts, Gli luciferase reporter luminescence; inhibition, % at 5 µM; 340,000 tested, 0.74% active; AID 588413, 2011;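 active = inhibition above about 55%, limit read from the data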;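 also: 0% = DMSO-treated cells and 100% = wells with medium but no cells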
TRPM1 prom inh: inhibitors of MITF-dependent TRPM1 promoter reporter, primary screen, cell-based, SK-MEL-5, single point, luciferase; SK-MEL-5 TRPM1 promoter luciferase, 24 h; AID 488899, 2010; 330,000 tested, 0.83% active; inhibition, % at 12.5 µM;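 active = mean inhibition across replicates of 60% or more, whatever share of single replicates reaches that level; inconclusive = some that reach 60%, reason not given; inactive = mean inhibition across replicates below 60%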
697 NFkB inh: inhibitors of PMA/ionomycin-induced NF-kB reporter, 697 cells, primary screen, B-cell NF-kB inhibitor project, cell-based, luminescence, uHTS; 697 B-cell NF-kB luciferase reporter, 16 h; inhibition, % at 4 µM; 330,000 tested, 0.33% active; AID 435022, 2010; in the data active = inhibition above about 35%
Gli antag conf: Gli-SUFU pathway antagonists, confirmation, single concentration, luciferase luminescence, Sufu-KO-LIGHT cells; 2,500 tested, 40% active; AID 602428, 2012; shares compounds with Gli-Sufu block; inhibition, % at 5 µM; Gli luciferase reporter;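 active = mean inhibition at 5 µM reaching about 45%, limit read from the data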;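 also: plate controls were DMSO-treated cells for no effect and wells lacking cells for full effect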
SufuKO cytotox: cytotoxicity in Sufu-KO-LIGHT cells, confirmation, cytotoxicity control for Gli-SUFU antagonist project, cell-based, ATP luminescence, single concentration; shares compounds with Gli-Sufu block; 2,500 tested, 32% active; AID 651994, 2013; cytotoxicity, % at 5 µM;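 active = mean cytotoxicity at 5 µM above about 25%, limit read from the data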;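 also: cells exposed to compound overnight for roughly 16 to 18 hours; plate controls were DMSO wells with cells for no effect and medium without cells for full effect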
Wnt3a cs: Wnt3a reporter signal inhibition, confirmation, counter-screen for Gli-SUFU antagonist project, Wnt-LIGHT cells, luminescence, single concentration; 2,500 tested, 20% active; AID 651995, 2013; Wnt3a-driven luciferase reporter; inhibition, % at 6.25 µM; shares compounds with Gli-Sufu block;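 active = mean inhibition above about 25%, limit read from the data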
Numbers without * were called inactive; ? = inconclusive; · = not tested or not shown. Compounds with a hit are over-represented: about 2.3% of the library has one in this group of screens.

SMILES	Shn3 inh set2	EBV LMP1 NFkB	Jurkat NFkB inh	Gli-Sufu block	TRPM1 prom inh	697 NFkB inh	Gli antag conf	SufuKO cytotox	Wnt3a cs
S=C(Nc1cccnc1)NC1CCCC1	1	-3	-3	59*	13	1	6	6	4
COc1ccc(-c2nc(CCl)cs2)cc1OC	9	6	-24	60*	-2	-7	10	16	-15
CC(=O)c1ccc(N2CCN(c3ccc(C(F)(F)F)cn3)CC2)cc1	61	22	·	52	-7	·	52*	11	-58
CC(=O)c1ccc(N2CCN(C(=O)C3CCN(S(=O)(=O)c4ccc5c(c4)CC(C)N5C(C)=O)CC3)CC2)cc1 (stereo not drawn)	42	14	9	27	15	7	·	·	·
Cc1cc(C(=O)COC(=O)c2ccc3c(c2)OCO3)c(C)n1Cc1cccs1	-4	-16	-4	19	-18	-9	·	·	·
c1ccc(-c2c[n+]3c(n2-c2ccccc2)CCC3)cc1	53	11	9	60*	17	-14	69*	19	17
CC(Cc1cccs1)NC(=O)Nc1cccc(Cl)c1 (stereo not drawn)	11	-15	-5	-5	-21	-39	·	·	·
CN1CCN(c2cc(-c3cc(O)c4ncccc4c3)ccn2)CC1	36	22	14	25	50	9	·	·	·
COc1ccc(CNCCC(c2ccc(OC(C)C)cc2)C(C)C)cc1OC (stereo not drawn)	76	-27	12	13	50	0	·	·	·
CC[n+]1ccccc1/C=C/c1ccc(N(C)C)cc1	80	9	·	81*	42	·	84*	24	40*
COCCN(C(=O)CCCC(=O)Nc1ccccn1)C(C(=O)NC1CCCC1)c1ccc(C)cc1 (stereo not drawn)	11	-6	-9	-5	-7	3	·	·	·
COC(CNC(=O)C(=O)Nc1cc2c3c(c1)CCN3C(=O)CC2)OC	-1	8	-19	98*	-13	-44	25	-1	16
CC(=O)Nc1ccc(S(=O)(=O)N2CCC(C(=O)NC3CCCC3)CC2)cc1	11	-5	16	4	-1	0	·	·	·
CC(=O)Nc1ccc(NC(=O)C(C)O/N=C/c2cccc([N+](=O)[O-])c2)cc1 (stereo not drawn)	0	2	3	-10	2	14	·	·	·
Cc1cc(CN(C)C(=O)CC2C(=O)NCCN2Cc2ccc(-c3ccccc3)cc2)on1 (stereo not drawn)	-2	-6	-5	23	1	8	·	·	·
Cn1c(Cc2csc(N)n2)nnc1SCC(=O)NCc1ccccc1	-16	-7	-12	95*	-9	-3	4	2	-17
CC(=O)N1CCC(C(=O)N2CCN(S(=O)(=O)c3ccc(Cl)s3)CC2)CC1	14	6	-9	97*	-8	-4	15	22	11
COc1cc(C(=O)Oc2ccccc2/C=N/NC(=O)c2ccc(Cl)cc2)cc(OC)c1OC	41	0	13	54	0	-74	29	24	-161
CC1CCCC=CC2CC(OC(=O)CN(C)C)CC2C(O)C=CC(=O)O1 (stereo not drawn)	63	-91	·	60*	76*	·	86*	38*	88*
Cc1ccc2[nH]c(=O)c(CN(Cc3ccco3)S(=O)(=O)c3c(C)ccc4nsnc34)cc2c1	0	16	11	-8	13	1	·	·	·
Cc1nc2ccc(S(=O)(=O)NCC(=O)NCCN3CCCCCC3)cc2s1	-15	0	0	83*	-1	14	22	5	1
Cc1ccc(S(=O)(=O)N2CCCC2)cc1C(=O)NC1CCCCC1	13	3	-4	0	-7	-3	·	·	·
COc1ccc2sc(-c3ccccc3OC)c(-c3ccc4c(c3)OCCO4)c2c1	4	-5	-13	-5	1	12	·	·	·
CCOc1ccc(NC(=O)CN(C)C(=O)c2cn(-c3ccc(C)cc3)nc2-c2cccc(OC)c2)cc1OCC	16	3	·	2	16	·	·	·	·
COc1ccc(OC)c(N2CC(O)=C(c3nc4ccccc4s3)C2=N)c1	9	2	3	10	2	4	·	·	·
SMILES	Shn3 inh set2	EBV LMP1 NFkB	Jurkat NFkB inh	Gli-Sufu block	TRPM1 prom inh	697 NFkB inh	Gli antag conf	SufuKO cytotox	Wnt3a cs
O=C(Nc1ccccc1)N1CCC(C(=O)N2CCCC(C(F)(F)F)C2)CC1 (stereo not drawn)	-2	2	-4	92*	1	11	23	14	-47
CCC(C)N(C(=O)CSc1nc(C)c(C)c(C)c1C#N)C1CCS(=O)(=O)C1 (stereo not drawn)	6	-3	-5	54	·	7	11	7	-23
CCCCC(=O)NC(c1cccc([N+](=O)[O-])c1)c1c(OC(C)=O)ccc2ccccc12 (stereo not drawn)	11	0	-32	-1	8	9	·	·	·
Cc1csc(NC(=O)CSCC(=O)Nc2ccccc2)n1	4	5	-20	99*	-6	-3	16	6	0
CCOc1ccccc1NC(=S)NC(=O)CCCOc1ccc(Cl)cc1Cl	5	6	-6	65*	1	8	30	-1	-39
N#C/C(=N/Nc1ccc([N+](=O)[O-])cc1)C(=N)N1CCCCC1	-54	-46	·	-109	-98	·	·	·	·
C#CCOCCOCCOCCNc1nc(N2CCN(C(=O)CCCCCCCCCCNC(=O)[C@H]([C@@H](C)CC)n3cc(CCCCN=C(N)N)nn3)CC2)nc(N2CCN(C(=O)CCCCCCCCCCNC(=O)[C@H]([C@@H](C)CC)n3cc(CCCCN=C(N)N)nn3)CC2)n1	·	·	-6	·	·	13	·	·	·
N#Cc1c(N)n(-c2ccc(N)cc2)c2nc3ccccc3nc12	0	3	10	0	-5	12	·	·	·
CC(=O)c1cn(CCOc2ccccc2C)c2ccccc12	80	1	40	65*	23	25	56*	25	30*
CC[n+]1c(/C=C/N(C)c2ccccc2)oc2ccc(F)cc21	76	7	17	82*	45	-28	84*	26*	70*
